# Rows were chosen to be rich in hits. Some 12% of all compounds tested hit in one or more screens of this group.
# G9a inh: G9a (human) methyltransferase inhibition; Potency, µM (doses to about 102 µM), actives largely listed as inhibitors; G9a H3K9 monomethylation, AlphaScreen, 2 h; 8.8% of 350,000 active; Q96KQ7; note: nearly all actives have a fitted effect of over 75% in size
# Target sequence (Q96KQ7 913-1193 limits assumed): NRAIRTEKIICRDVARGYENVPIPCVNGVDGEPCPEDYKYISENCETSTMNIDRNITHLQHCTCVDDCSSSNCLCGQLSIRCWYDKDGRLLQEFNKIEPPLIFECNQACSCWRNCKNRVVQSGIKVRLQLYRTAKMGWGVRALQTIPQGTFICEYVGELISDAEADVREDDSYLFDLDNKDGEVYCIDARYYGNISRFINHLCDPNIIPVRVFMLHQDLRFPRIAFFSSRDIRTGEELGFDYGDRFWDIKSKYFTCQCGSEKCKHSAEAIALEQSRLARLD
#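 Quantitative HTS format: methyltransferase activity on a biotin-tagged H3K9 peptide is measured by AlphaScreen, using a rabbit anti-monomethyl-H3K9 antibody with streptavidin donor and anti-IgG acceptor beads. Final levels are 20 nM enzyme, 500 nM peptide, 20 uM SAM; 2 h RT.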
# Sfp PPTase inh: inhibitors of Bacillus subtilis Sfp phosphopantetheinyl transferase | Q9F4F7 | Biochemical Sfp PPTase activity, qHTS | Potency, µM, most hits filed as inhibitors | 3.5% of 310,000 active | AID 1490;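 note: the enzyme is Sfp with the accession as filed and its product quenches rhodamine fluorescence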
#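 Buffer: 50 mM Hepes-Na pH 7.6, 10 mM MgCl2, 0.01% Nonidet P-40, 0.01% BSA. Enzyme 15 nM, pre-exposed to compound 15 min; substrates then added and fluorescence change tracked over 30 min.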
# JMJD2A Tudor inh: JMJD2A Tudor domain (human) inhibition; O75164; AlphaScreen JMJD2A-Tudor / H3K4me3 peptide binding; Potency, µM (doses to about 114 µM), most hits filed as inhibitors; 4.4% of 390,000 active; note: nearly all actives have a fitted effect of over 50% in size
# HP1b chromo inh: blocks HP1-beta chromodomain binding to methylated histone tails; Potency, µM (series often up to 114 µM), hits mostly inhibitors; 0.56% of 390,000 active; P83916; AlphaScreen HP1-beta / biotin-H3K9me3 peptide binding; AID 540317; note: nearly all actives have a fitted effect of over 70% in size
# Target sequence (P83916 whole entry, looked up): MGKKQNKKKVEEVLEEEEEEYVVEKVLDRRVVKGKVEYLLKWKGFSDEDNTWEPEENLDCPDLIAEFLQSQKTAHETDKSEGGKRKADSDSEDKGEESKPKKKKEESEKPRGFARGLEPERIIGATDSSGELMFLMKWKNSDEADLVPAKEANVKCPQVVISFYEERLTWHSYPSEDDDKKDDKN
#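 Compound inhibition of the preformed complex between 50 nM HP1-beta and 50 nM biotinylated H3K9me3 peptide was read by AlphaScreen. Buffer was PBS pH 7.4 with 0.01% Tween-20. Incubations ran 30 min at room temperature, with 10 ug/mL donor/acceptor beads.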
# BAZ2B block: blocks human BAZ2B; Q9UIF8; AlphaScreen BAZ2B-H3K14Ac peptide displacement; Potency, µM (titrated, usually from 114 µM), hits mostly inhibitors; 4.4% of 360,000 active; AID 504333; note: nearly all actives have a fitted effect of over 60% in size
#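 Complex of BAZ2B and biotin-H3K14Ac (50 nM apiece) forms over 30 min at RT, then faces library compounds up to 110 uM for another 30 min; AlphaScreen beads added, 20 min dark incubation, luminescence read.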
# Numbers stand for hits; 0 = inactive; ? = inconclusive; - = not tested or not shown; [ ] = remark or other dose. Calls come from the whole dose curve; as a rule, active = well fitted curve in the direction sought with a large enough effect; inconclusive = small, poorly fitted or top-dose-only effect, or another doubt; inactive = no such curve, though single readings can be large; an effect the other way counts as inactive or inconclusive.
SMILES,G9a inh,Sfp PPTase inh,JMJD2A Tudor inh,HP1b chromo inh,BAZ2B block
Cc1ccc(-c2onc(C)c2C)cc1S(=O)(=O)NC1CCCCC1,0,-,0,0,0
COc1ccccc1CCNc1ncnc2c1nnn2C,0,-,0,0,0
O=C(NC1CCCCCC1)C1CCN(S(=O)(=O)c2ccccc2)CC1,0[12.7 µM],0,0,0,0
O=c1[nH]c(N/N=C\c2ccc3c(c2)OCO3)nc2ccccc12,-,20µM,0,0,0
COC(=O)CN1C(=S)N(c2ccc(OC)cc2)C(=O)/C1=C/c1cccs1,0,0,0,0,?
CCn1c(=O)cc(OCC(=O)N2CCN(c3ccc(OC)cc3)CC2)c2ccccc21,0,-,0,0,?
O=C(O)c1cccc(NC(=O)c2cccc(S(=O)(=O)Nc3cccc(C(=O)O)c3)c2)c1,?,-,0,0,0
COc1ccc(-c2nc(CCl)cs2)cc1,25µM,0,0,0,0
C=CCNC(=O)/C(=C\c1ccco1)NC(=O)c1ccco1,0,0,0,0,0
COc1cc(OC)c(NC(=O)c2nn(C)c3c2COc2ccccc2-3)cc1Cl,2.2µM,-,0,0,0
COC(=O)Nc1ccc(S(=O)(=O)N2CCC(C(=O)N(C)C3CCCCC3)CC2)cc1,0,0,0,0,0
COC(=O)c1ccc(N2CCOCC2)c(F)c1,0,0,0,0,0
Cc1cc2c(cc1C)N(C(=O)CSC1=NCCS1)C(C)(C)c1ssc(=S)c1-2,5.01µM,0,6.31µM,?,8.91µM
O=C(N/N=C\c1ccccn1)c1ccccc1O,0,?,?,0,0
NC(=O)CC(NC(=O)c1cccc(Br)c1)c1ccc(NC2CCC2)c([N+](=O)[O-])c1 (stereo not given),?,0,0,0,?
COc1ccc(/C=N/OC(=O)Nc2ccccc2)cc1[N+](=O)[O-],0,0,0,0,0
COc1cc(NC(=O)c2noc3c2CCC3)c(OC)cc1Cl,?,?,45µM,?,50µM
CCCSCC(=O)Nc1ncc2c(n1)-c1ccccc1CC2,8.9µM,0,?,0,56µM
O=C(NCc1ccco1)/C(=C/c1ccccc1)NC(=O)c1ccco1,0,0,0,0,0
CS(=O)(=O)c1cnc2c(S(=O)(=O)c3ccccc3)cnn2c1N,?,0,28µM,0,0
COc1ccc(NC(=S)N(CCCN2CCC(C)CC2)Cc2cccs2)cc1Cl,?,32µM,0,0,0
Cc1sc2nc(SCC(=O)N3CCOCC3)[nH]c(=O)c2c1-c1ccccc1,44.7µM,0,0,0,0
CCCc1ccc(O)c(N=Cc2cc(Br)cc(OCC)c2O)c1,5.6µM,0,?,0,?
CCOc1ccccc1CNC(=O)C1CCN(c2nnc(C)c3c(C)n(-c4ccc(C)cc4)nc23)CC1,0,0,0,0,0
COc1ccc(NC(=O)c2ccc(=O)oc2)cc1,50µM,0,0,0,0
SMILES,G9a inh,Sfp PPTase inh,JMJD2A Tudor inh,HP1b chromo inh,BAZ2B block
O=C1Nc2cc(C(=O)NCCN3CCCCCC3)ccc2S/C1=C\c1ccccc1,45µM,40µM,?,0,?
O=C(NN=Cc1ccccc1C(=O)O)C(=O)NN=Cc1ccccc1C(=O)O,-,-,50µM,0,-
Cc1n[nH]c(C)c1SCC(=O)Nc1ccc(F)cc1,0,0,0,0,0
O=C(COc1ccc(F)cc1Cl)Nc1ccc(S(=O)(=O)Nc2nccs2)cc1,32µM,-,0,0,0
COc1cc(CN2CCN(c3cccc(C)c3C)CC2)cc([N+](=O)[O-])c1O,11µM,0,2.2µM,?,50µM
CC(=O)Oc1ccc(N2C(=O)C3C(C2=O)C2(C)C=CC3(C)O2)cc1 (stereo not given),5.6µM,7.9µM,-,-,0
CCc1ccccc1N1C(=O)CC(N2CCc3ccccc32)C1=O (stereo not given),?,0,0,0,0
O=C1c2cc([N+](=O)[O-])ccc2-c2ncccc21,-,0,0,0,0
CSc1nnc(-c2ccc(S(=O)(=O)N3CCCC3)cc2)n1C,0[12.7 µM],0,0,0,0
CN(CC(=O)Nc1ccccc1C(F)(F)F)C(=O)CSc1nnc(N)s1,-,-,0,0,-
Cc1cc(S(=O)(=O)N2CCOCC2)ccc1F,0,0,79µM,?,0
Cc1cccc(CN2CCNC2=O)c1,?,0,0,0,0
O=C(CSc1nnc(-c2ccc3c(c2)OCO3)o1)Nc1ncc(C(F)(F)F)cc1Cl,0,0,0,0,0
CCC(C)NC(=O)C(Cc1ccccc1)NS(=O)(=O)c1ccc2c(c1)oc(=O)n2C (stereo not given),-,0,0,0,0
CCCC(=O)O,0[12.7 µM],0,-,-,-
Cc1cc(-c2ccco2)n(CC(=O)NCCCc2ccccc2)n1,0,0,0,0,0
Brc1ccc(CN2CCN(Cc3c[nH]c4ccccc34)CC2)cc1,50.1µM,56.2µM,2.24µM,22.4µM,39.8µM
O=C(Oc1c(Cl)cc(Cl)c2cccnc12)c1cccc([N+](=O)[O-])c1,?,0,?,0,28µM
N#CC1=C(N)Oc2cc3ccccc3cc2C1c1cccs1 (stereo not given),0[0.0925 µM],79.4µM,0,0,0
O=C(NCC1CCCO1)c1ccc(Br)c(S(=O)(=O)N2CCOCC2)c1 (stereo not given),0[12.7 µM],-,0,0,0
COc1ccc(/C(C)=N/Nc2nc(C)c(C(C)=O)s2)cc1,?,0,?,0,?
O=C1C(=O)N(c2ccccn2)C(c2ccc(Br)cc2)/C1=C(/O)c1ccc(Br)cc1 (stereo not given),45µM,0,0,0,0
Cc1cc(C)c(NC(=O)NC(=O)c2ccc(F)cc2)c(C)n1,0,0,0,0,0
NC(=O)CC(NC(=O)Cc1cccc2ccccc12)c1ccc(NCCCN2CCCC2=O)c([N+](=O)[O-])c1 (stereo not given),71µM,0,0,0,0
CC(C)CN(C(=O)c1cc2ccccc2o1)c1c(N)n(CC(C)C)c(=O)[nH]c1=O,50µM,0,0,0,0
SMILES,G9a inh,Sfp PPTase inh,JMJD2A Tudor inh,HP1b chromo inh,BAZ2B block
O=C1NCCCc2c1no[n+]2[O-],0,0,0,0,0
O=C1C(=O)N(O)C2CCCCC2N1O (stereo not given),7.9µM,0,?,0,?
O=C(O)c1cccc(NC2=C(N3CCOCC3)C(=O)c3ccccc3C2=O)c1,2.8µM,0,0,0,?
CCC(=O)N/C(=N/c1nc(C)cc(C)n1)Nc1ccc(OC)cc1,0,0,0,0,0
O=C(O)c1ccccc1C(=O)N1CCN(Cc2ccc3c(c2)OCO3)CC1,0,0,0,0,0
CCN1CCN(c2nc3c(C)cccn3c(=O)c2/C=C(\C#N)S(=O)(=O)c2ccc(C)cc2)CC1,50µM,0,?,0,?
COc1ccc2c(-c3ccccc3)cc(SC(C)C(N)=O)nc2c1 (stereo not given),13µM,0,0,0,0
Cc1ccc2oc(-c3cccc(NC(=O)c4cccc5c(Br)cccc45)c3)nc2c1,0,-,0,0,0
COCCN=C1NN=C(c2ccc(NC(C)=O)cc2)CS1,?,40µM,0,0,0
COc1ccc(S(=O)(=O)N/N=C(/C)c2ccc(C)o2)cc1,-,-,0,0,-
O=C(CSC1=Nc2ccccc2C2=NC(Cc3ccccc3)C(=O)N12)Nc1cccc(Cl)c1 (stereo not given),0[12.7 µM],-,0,0,0

# Screening results deposited in PubChem by National Center for Advancing Translational Sciences (NCATS).
